Inconclusive results are not listed. The source made the active and inactive calls. How the source made its calls, unless noted: active means hit-call score of the fitted dose curve at least 0.9, where 1 is the maximum; inactive means score below 0.9.
Assays:
[1] = CCTE_Mundy_HCI_Cortical_Synap_Neur_Matur_NeuriteLength: CCTE's Synaptogenesis and Neurite Maturation Assay in rat cortical cells for Neurite Length, Mundy Lab (AID 2284214)
Procedure, shortened: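 Cultures of rat primary cortical cells received chemical at DIV 7 and were fixed at DIV 12, after glial arrest with AraC at DIV 5. Neurite length was measured by automated imaging of MAP2 immunofluorescence.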

[2] = CCTE_Mundy_HCI_Cortical_Synap_Neur_Matur_NeuriteSpotCountPerNeuron: CCTE's Synaptogenesis and Neurite Maturation Assay in rat cortical cells for Neurite Spot Count per Neuron Count, Mundy Lab (AID 2284215)
Procedure, shortened: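 Read-out: neurite-associated synaptophysin puncta per neuron, imaged by high-content analysis after MAP2, synaptophysin and Hoechst staining. Rat primary cortical cultures, dosed DIV 7 through DIV 12; DMSO served as baseline.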

[3] = CCTE_Mundy_HCI_Cortical_Synap_Neur_Matur_SynapseCount: CCTE's Synaptogenesis and Neurite Maturation Assay in rat cortical cells for Synapse Count, Mundy Lab (AID 2284218)
Procedure, shortened: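 Cells were plated, allowed 2 hr to attach, treated with AraC at DIV 5, then exposed to chemicals from DIV 7 until DIV 12. After fixation and MAP2/synaptophysin immunolabelling, synapses per neuron were quantified by automated imaging against DMSO.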

[4] = CCTE_Mundy_HCI_Cortical_Synap_Neur_Matur_NeuriteCount: CCTE's Synaptogenesis and Neurite Maturation Assay in rat cortical cells for Neurite Count, Mundy Lab (AID 2284222);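 further: exposure from day 7 to day 12 in vitro with readout at day 12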
Procedure, shortened: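 Chemical exposure runs DIV 7–12 in rat cortical cultures, glia suppressed by AraC at DIV 5; measurement is at DIV 12. Imaging-derived neurite counts are fitted against DMSO baseline.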

[5] = CCTE_Mundy_HCI_Cortical_Synap_Neur_Matur_CellBodySpotCount: CCTE's Synaptogenesis and Neurite Maturation Assay in rat cortical cells for Cell Body Spot Count, Mundy Lab (AID 2284223)
Procedure, shortened: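 Read-out: cell body-associated synaptophysin puncta per neuron, imaged after MAP2, synaptophysin and Hoechst staining. Rat cortical cells, AraC DIV 5, chemical dosing DIV 7, fixation DIV 12. Activity fitted in positive direction relative to DMSO baseline.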

[6] = CCTE_Mundy_HCI_hNP1_Pro_ResponderAvgInten: CCTE's Proliferation Assay in human neuroprogenitor cells, Mundy Lab (AID 2284224; active means hit-call score of the fitted dose curve at least 0.9, where 1 is the maximum;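 further: human neural progenitor cells hNP1 derived from WA09 embryonic stem cells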)
Procedure, shortened: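 Proliferation was scored as BrdU labelling intensity in human neural progenitors derived from WA09 embryonic cells, measured 26.25 hours after chemical dosing. Activity was fitted relative to DMSO.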

[7] = UKN2_HCS_IMR90_cell_viability: Viability Assessment in the University of Konstanz (UKN) Leist Lab Neural Crest Cell Migration Assay in human induced IMR90 Pluripotent Stem Cells (UKN2) (AID 2284233);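 further: cells exposed to compound for 24 h after a 24 h migration phase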
Procedure, shortened: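 After calcein-AM/Hoechst staining, viability is quantified by high-content fluorescence imaging, relative to DMSO, in iPSC (IMR90)-derived neural crest cells. Exposure lasts 24 h, starting after a 24 h migration period on PLO/laminin/fibronectin coating.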

[8] = CCTE_Mundy_HCI_Cortical_NOG_NeuronCount: CCTE's Neurite Outgrowth Assay in rat cortical cells for Neuron Count, Mundy Lab (AID 2284236; active means hit-call score of the fitted dose curve at least 0.9, where 1 is the maximum;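 further: neurons counted by imaging betaIII-tubulin and Hoechst stained cortical cells; cells exposed to compound for about 48 hours before fixation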)
Procedure, shortened: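 Read-out: neuron number by high-content imaging of betaIII-tubulin (Alexa Fluor-488) and Hoechst-labelled rat primary cortical cells.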

[9] = CCTE_Mundy_HCI_Cortical_NOG_BPCount: CCTE's Neurite Outgrowth Assay in rat cortical cells for Branch Point Count, Mundy Lab (AID 2284237)
Procedure, shortened: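 Measured 50.33 h after dosing, this morphology endpoint uses rat primary cortical cultures labelled for betaIII-tubulin. Branch points are quantified by high-content imaging, with DMSO as negative control and baseline.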

[10] = CCTE_Mundy_HCI_hNP1_Casp3_7: CCTE's Caspase-Glo 3/7 Assay in human neuroprogenitor cells for Apoptosis, Mundy Lab (AID 2284240)
Procedure, shortened: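 Apoptosis is scored by activated caspase-3/7 luminescence in WA09-derived neural progenitor cells, measured 26.5 h after chemical dosing. Values represent gain of signal relative to DMSO vehicle.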

[11] = CCTE_Mundy_HCI_Cortical_Synap_Neur_Matur_NeuronCount: CCTE's Synaptogenesis and Neurite Maturation Assay in rat cortical cells for Neuron Count, Mundy Lab (AID 2284242; active means hit-call score of the fitted dose curve at least 0.9, where 1 is the maximum;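 further: neuron number from Hoechst nuclei and MAP2 staining by high-content imaging; hits reduce neuron count versus DMSO baseline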)
Procedure, shortened: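 Cortical cells from rat are plated, treated with AraC at DIV 5, and exposed to test chemicals with a media change at DIV 7. At DIV 12 they are fixed and immunostained (MAP2, synaptophysin), and imaged neuron counts are compared against DMSO controls.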

[12] = IUF_NPC2c_oligodendrocyte_migration_120hr: Leibniz Research Institute for Environmental Medicine (IUF) 120-hour Neural Progenitor Cell Migration Assay for Oligodendrocyte Migration (NPC2c) (AID 2284297);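 further: O4-positive oligodendrocyte migration distance divided by radial glia migration distance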
Procedure, shortened: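 hNPC spheres (GW 16-19 cortex), PDL/laminin, DMEM/F12 3:1 + 1% N2, 37C. Dosing day 0–5, half feed day 3, DMSO ≤0.1%. Fixed 120 h; O4 ICC + Hoechst, HCI. Readout: mean oligodendrocyte distance from sphere edge / radial glia distance.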

[13] = IUF_NPC2a_radial_glia_migration_120hr: Leibniz Research Institute for Environmental Medicine (IUF) 120-hour Neural Progenitor Cell Migration Assay for Radial Glia Migration (NPC2a) (AID 2284298)
Procedure, shortened: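 Hoechst-stained nuclei imaged at 120 h; algorithm maps sphere core by densest nuclei, sets migration edge at density threshold, gives radial glia migration distance (um) per well vs DMSO. hNPC spheres (0.3 mm), PDL/laminin, DMEM/F12 3:1 + 1% N2.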

[14] = IUF_NPC2a_radial_glia_migration_72hr: Leibniz Research Institute for Environmental Medicine (IUF) 72-hour Neural Progenitor Cell Migration Assay for Radial Glia Migration (NPC2a) (AID 2284299)
Procedure, shortened: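 Single 0.3 mm neurospheres were plated per well in N2 differentiation medium and exposed from the start of differentiation. After 72 hours, brightfield images were taken and radial glia migration from the sphere core edge was measured manually in four directions, averaged per well.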

[15] = IUF_NPC2b_neuronal_migration_120hr: Leibniz Research Institute for Environmental Medicine (IUF) 120-hour Neural Progenitor Cell Migration Assay for Neuron Migration (NPC2b) (AID 2284300)
Procedure, shortened: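 hNPC spheres, PDL/laminin, DMEM:F12 3:1 + 1% N2, 37C/5% CO2; 7 concentrations + solvent control (DMSO ≤0.1%), 5 d exposure, half-feed day 3. Fix 120 h, TUBB3 ICC, HCI: mean neuron migration distance ÷ glia distance.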

[16] = IUF_NPC3_neuronal_differentiation_120hr: Leibniz Research Institute for Environmental Medicine (IUF) 120-hour Neuronal Differentiation Assay (NPC3) (AID 2284301)
Procedure, shortened: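 Value is percent TUBB3-positive neurons among Hoechst-stained nuclei in the migration area, scored by trained CNN after 120 h differentiation. Primary hNPC spheres on poly-D-lysine/laminin, N2 medium, continuous dosing from day 0, half-refeed day 3; DMSO reference.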

[17] = IUF_NPC4_neurite_area_120hr: Leibniz Research Institute for Environmental Medicine (IUF) 120-hour Neuronal Morphology Assay for Neurite Area (NPC4) (AID 2284305; active means hit-call score of the fitted dose curve at least 0.9, where 1 is the maximum)
Procedure, shortened: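 Neurite area (pixels, nuclei excluded) of TUBB3-positive neurons from hNPC spheres differentiating 5 days under continuous exposure at 37 C, 5% CO2. High-content imaging; loss of signal versus DMSO control across 7 concentrations.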

[18] = IUF_NPC2-5_cytotoxicity_72hr: Cytotoxicity Assessment at 72 hours in the Leibniz Research Institute for Environmental Medicine (IUF) Neural Progenitor Cell Migration and Differentiation Assay for Cytotoxicity (NPC2-5) (AID 2284306; active means hit-call score of the fitted dose curve at least 0.9, where 1 is the maximum;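 further: LDH release into supernatant measured by resorufin fluorescence marking membrane damage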)
Procedure, shortened: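 Membrane-integrity cytotoxicity at 72 h, read as LDH-driven resorufin fluorescence in supernatant. hNPC spheres from fetal cortex differentiate on coated plates in N2 medium, 37C, 5% CO2; seven serial compound concentrations plus solvent control (DMSO ≤0.1%).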

[19] = IUF_NPC2-5_cytotoxicity_120hr: Cytotoxicity Assessment at 120 hours in the Leibniz Research Institute for Environmental Medicine (IUF) Neural Progenitor Cell Migration and Differentiation Assay (NPC2-5) (AID 2284307; active means hit-call score of the fitted dose curve at least 0.9, where 1 is the maximum)
Procedure, shortened: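 hNPC spheres on PDL/laminin, N2 medium, 37C; 7 concs + solvent control, DMSO ≤0.1%; 5-day exposure, half medium changed day 3. LDH in supernatant at 120 h, resazurin→resorufin fluorescence, gain-of-signal.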

[20] = IUF_NPC2-5_cell_number_120hr: Cell Number Assessment at 120 hours in the Leibniz Research Institute for Environmental Medicine (IUF) Neural Progenitor Cell Migration and Differentiation Assay (NPC2-5) (AID 2284308);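 further: count of Hoechst-stained nuclei in migration zone around plated human neural progenitor spheres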
Procedure, shortened: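 Hoechst-stained nuclei within the migration area were counted by automated high content imaging after 120 h. Single hNPC spheres differentiated on poly-D-lysine/laminin in DMEM/F12 (3:1) with 1% N2, compound present throughout, DMSO ≤0.1%.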

[21] = IUF_NPC2-5_viability_120hr: Viability Assessment at 120 hours in the Leibniz Research Institute for Environmental Medicine (IUF) Neural Progenitor Cell Migration and Differentiation Assay (NPC2-5) (AID 2284312)
Procedure, shortened: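 Alamar blue resorufin fluorescence read after 5 days of differentiation, with compound present from day 0 and replenished at day 3. Primary hNPC spheres on laminin-coated plates, 37C; seven concentrations plus solvent control, fitted against DMSO.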

[22] = CCTE_Mundy_HCI_iCellGluta_NOG_NeuriteLength: CCTE's Neurite Outgrowth Assay in iCellGluta cells for Neurite Length, Mundy Lab (AID 2284318; active means hit-call score of the fitted dose curve at least 0.9, where 1 is the maximum)
Procedure, shortened: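 Automated high-content imaging of betaIII-tubulin (Alexa Fluor-488) and Hoechst-stained cells gave neurite length, normalized to the DMSO baseline.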

[23] = IUF_NPC1_cytotoxicity_72hr: Cytotoxicity Assessment at 72 hours in the Leibniz Research Institute for Environmental Medicine (IUF) Neural Progenitor Cell Proliferation Assay (NPC1) (AID 2284332; active means hit-call score of the fitted dose curve at least 0.9, where 1 is the maximum;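 further: rising LDH signal means more cytotoxicity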)
Procedure, shortened: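 Membrane-integrity loss is scored from LDH released into the medium, detected as resorufin fluorescence, with activity fitted upward relative to baseline. Test material stays on human fetal-derived progenitor spheres for 72 h.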

[24] = CCTE_Mundy_HCI_iCellGluta_NOG_NeuriteCount: CCTE's Neurite Outgrowth Assay in iCellGluta cells for Neurite Count, Mundy Lab (AID 2284342; active means hit-call score of the fitted dose curve at least 0.9, where 1 is the maximum;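 further: chemical exposure about 48 hours starting 2 hours after plating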)

SMILES: CCOP(=O)(OCC)OC(Cl)C(Cl)(Cl)Cl (centres undefined)
- outcome [1]: inactive
- outcome [2]: inactive
- outcome [3]: inactive
- outcome [4]: inactive
- outcome [5]: inactive
- outcome [6]: inactive
- outcome [7]: inactive
- outcome [8]: inactive
- outcome [9]: inactive
- outcome [10]: inactive
- AC50 [11]: 9.85 µM (active)
- outcome [12]: inactive
- outcome [13]: inactive
- outcome [14]: inactive
- outcome [15]: inactive
- outcome [16]: inactive
- outcome [17]: inactive
- outcome [18]: inactive
- outcome [19]: inactive
- AC50 [20]: 36 µM (active)
- outcome [21]: inactive
- outcome [22]: inactive
- outcome [23]: inactive
- outcome [24]: inactive
